miR122 inh – miR-122 suppressors via Renilla sensor increase, primary screen, cell-based, Huh7 psiCHECK-miR122, Renilla luciferase, single point; 48 h; activation, % at 12.5 µM; 340,000 tested, 0.14% active; AID 623901, 2012;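 active = mean activation of 30% or more, with every replicate also reaching 30%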;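 also: 0% = median of neutral control wells and 100% = median of positive control wells; higher luciferase signal means stronger suppression of miR-122 activity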
An asterisk follows results filed as active. Shown is part of a subset that was picked to be rich in hits.

SMILES	miR122 inh
CN1C(=O)c2cc(NC(=O)c3cccs3)ccc2OC[C@H]2O[C@H](CC(=O)NCC(F)(F)F)CC[C@H]21	50*
C[C@@H]1CN([C@@H](C)CO)C(=O)c2cccc(N(C)C)c2O[C@@H]1CN(C)Cc1ccc(C(=O)Nc2ccccc2N)cc1	-109
C[C@@H]1CN([C@H](C)CO)C(=O)c2cc(C#CC3CC3)cnc2O[C@H]1CN(C)Cc1ccncc1	-10
C[C@@H]1CN([C@@H](C)CO)C(=O)c2cc(-c3ccc(C(=O)N(C)C)cc3)cnc2O[C@@H]1CN(C)Cc1ccc(C(=O)O)cc1	-1
C[C@H]1CN([C@@H](C)CO)C(=O)c2cc(-c3cccc(C#N)c3)cnc2O[C@H]1CN(C)C	4
C[C@H]1CN([C@@H](C)CO)C(=O)c2cc(-c3ccc(C#N)cc3)cnc2O[C@@H]1CN(C)CC1CCOCC1	0
C[C@@H]1CN([C@@H](C)CO)S(=O)(=O)c2ccc(C#C[C@@H](C)O)cc2O[C@H]1CN(C)CC1CCOCC1	-43
CC(C)CC#Cc1cnc2c(c1)C(=O)N([C@@H](C)CO)C[C@@H](C)[C@H](CN(C)C(=O)Nc1cc(F)ccc1F)O2	0
C[C@H]1CN([C@@H](C)CO)S(=O)(=O)c2ccc(-c3ccc(C(=O)N(C)C)cc3)cc2O[C@H]1CN(C)C(=O)C1CCC1	43*
Cc1cc(C(C)(C)CC(C)(C)C)ccc1OCCOCC[N+](C)(C)Cc1ccccc1	58*
C[C@H](CO)N1C[C@H](C)[C@@H](CN(C)C(=O)C2CCCCC2)Oc2ncc(C3=CCCC3)cc2C1=O	2
Cc1cc(C)nc(NS(=O)(=O)c2ccc(NC(=S)NC(=O)C3CCCC3)cc2)n1	62*
C[C@H](CO)N1C[C@H](C)[C@@H](CN(C)C(=O)c2ccccc2)Oc2cc(-c3cccc(C#N)c3)ccc2S1(=O)=O	-9
CC(C)C#Cc1ccc2c(c1)O[C@H](CN(C)C(=O)CN(C)C)[C@H](C)CN([C@@H](C)CO)S2(=O)=O	5
CCNC(=O)C[C@@H]1CC[C@@H]2[C@@H](COc3ccc(NC(=O)c4ccccc4)cc3C(=O)N2C)O1	42*
S=C(NCCc1ccccc1)Nc1ccc(Cl)cc1Cl	-95
C[C@H](CO)N1C[C@H](C)[C@H](CN(C)C(=O)c2ccccn2)Oc2ncc(-c3cccc(F)c3)cc2C1=O	8
CO[C@@H]1CN(C)C(=O)c2cc(NC(C)=O)ccc2OC[C@H](C)N(C(=O)CN(C)C)C[C@@H]1C	2
COc1cccc(-c2cnc3c(c2)C(=O)N([C@H](C)CO)C[C@@H](C)[C@@H](CN(C)Cc2cccnc2)O3)c1	2
CCCC(O)C#Cc1cnc2c(c1)C(=O)N([C@H](C)CO)C[C@H](C)[C@H](CN(C)Cc1ccccc1)O2 (stereo partly specified)	-6
COc1ccc(NC(=O)N(C)C[C@H]2Oc3ccc(NC(=O)Nc4ccc(C(F)(F)F)cc4)cc3CC(=O)N([C@@H](C)CO)C[C@H]2C)cc1	-201
O=C(Nc1ccccc1F)N1CCCCN2[C@@H](CO)[C@@H](c3ccc(C#Cc4ccccc4)cc3)[C@@H]2C1	37*
CO[C@H]1CN(C)C(=O)c2ccc(NS(=O)(=O)c3ccc(C)cc3)cc2OC[C@@H](C)N(C)C[C@H]1C	2
C[C@H](CO)N1C[C@H](C)[C@H](CN(C)C(=O)CN(C)C)Oc2ncc(C#CC3(O)CCCC3)cc2C1=O	2
COCC(=O)N(C)C[C@H]1Oc2ncc(C#Cc3ccncc3)cc2C(=O)N([C@@H](C)CO)C[C@H]1C	-9
SMILES	miR122 inh
C[C@H](CO)N1C[C@H](C)[C@@H](CN(C)Cc2ccc(F)cc2)Oc2cc(C#Cc3ccccn3)ccc2S1(=O)=O	-24
Cc1ccccc1-c1ccc2c(c1)O[C@H](CN(C)C(=O)Nc1ccccc1)[C@H](C)CN([C@H](C)CO)S2(=O)=O	-16
COCC(=O)Nc1ccc2c(c1)OC[C@@H](C)NC[C@@H](C)[C@H](OC)CN(C)C2=O	1
C[C@@H]1CN([C@H](C)CO)S(=O)(=O)c2ccc(C#Cc3ccccc3F)cc2O[C@@H]1CN(C)C(=O)Cc1ccncc1	52*
CC(C)CC#Cc1ccc2c(c1)O[C@H](CN(C)C(=O)c1cnccn1)[C@H](C)CN([C@@H](C)CO)S2(=O)=O	36*
COc1ccc(NS(=O)(=O)c2cc(NC(=O)c3ccc(Cl)cc3)ccc2N2CCOCC2)cc1	-102
COc1ccccc1-c1ccc2c(c1)O[C@@H](CN(C)S(=O)(=O)c1ccccc1)[C@@H](C)CN([C@@H](C)CO)S2(=O)=O	1
COC(=O)C[C@H]1CC[C@H]2[C@H](COc3ccc(NC(=O)NC(C)C)cc3C(=O)N2C)O1	50*
COCCNC(=O)C[C@@H]1CC[C@H]2[C@H](COc3ccc(NC(=O)Cc4ccccc4)cc3C(=O)N2C)O1	-107
Cc1ccc(S(=O)(=O)N(C)C[C@H]2Oc3cc(-c4cccc(F)c4)ccc3S(=O)(=O)N([C@@H](C)CO)C[C@H]2C)cc1	-4
C[C@@H]1CN([C@H](C)CO)S(=O)(=O)c2ccc(C#Cc3cccnc3)cc2O[C@@H]1CN(C)C(=O)C1CC1	13
C[C@H]1CN([C@@H](C)CO)C(=O)c2cc(-c3ccccc3)cnc2O[C@H]1CN(C)C(=O)Nc1ccc2c(c1)OCO2	-3
CCC(=O)N(C)C[C@@H]1Oc2ncc(C#CC3(O)CCCC3)cc2C(=O)N([C@@H](C)CO)C[C@H]1C	-8
